From PubChem BioAssay AID777 (Sanford-Burnham Center for Chemical Genomics, 2007)
Screen size: about 96,000 compounds; about 19,000 (20%) were called active. Only a sample is shown. A number with no mark means an inactive call.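 Rule for the calls: active = blocking of liver enzyme CYP2C9 beyond about 50% at 5 µM (limit read from the data); inactive = the rest.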

target: Cytochrome P450 2C9 (Homo sapiens) (UniProt P11712); test: blockers of cytochrome P450 2C9 activity – biochemical, luminescence, ADME assay, primary screen (AID 777); conditions: CYP2C9 Supersomes, luciferin-H conversion, at 5 µM, hits give high values
Sequence (P11712 whole entry, looked up): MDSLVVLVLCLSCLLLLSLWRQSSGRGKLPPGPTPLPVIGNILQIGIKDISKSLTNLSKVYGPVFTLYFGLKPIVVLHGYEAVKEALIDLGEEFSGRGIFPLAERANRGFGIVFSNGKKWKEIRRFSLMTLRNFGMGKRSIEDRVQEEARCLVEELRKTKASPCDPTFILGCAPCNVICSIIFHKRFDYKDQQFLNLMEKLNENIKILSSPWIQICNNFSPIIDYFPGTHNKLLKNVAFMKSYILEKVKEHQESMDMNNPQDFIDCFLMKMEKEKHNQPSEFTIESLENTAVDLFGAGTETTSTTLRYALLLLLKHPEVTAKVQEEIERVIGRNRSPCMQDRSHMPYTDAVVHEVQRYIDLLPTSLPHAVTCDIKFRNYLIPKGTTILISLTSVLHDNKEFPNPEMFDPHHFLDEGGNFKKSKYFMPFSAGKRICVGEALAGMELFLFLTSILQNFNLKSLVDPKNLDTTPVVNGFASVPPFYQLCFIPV

Structure (SMILES)	inhibition
CCOc1ccc(CCNC(=O)C2CCN(c3ccc(N4CCOCC4)nn3)CC2)cc1OCC	14%
O=C(NC(c1ccccc1)c1ccccc1)N1CCN(CCO)CC1	4%
CCCCn1c(SCC(=O)NCCc2ccc(OC)c(OC)c2)nc2c1c(=O)n(C)c(=O)n2C	-17.3%
CC1(C)Cc2ccccc2-c2nnc(-c3cccc(O)c3)n21	-7.5%
CCOc1ccc(OCc2ccc(C(=O)Nc3cccc(C)n3)o2)cc1	40.9%
CSCCC(Nc1nc2ccccc2s1)C(=O)O (centres undefined)	25.8%
c1cnc(NC2C3CC4CC(C3)CC2C4)nc1 (centres undefined)	25.9%
O=S(=O)(Nc1ccccn1)c1ccc(Oc2ccccc2)cc1	81.4% (active)
O=c1c2ccccc2nc2n1C(CSCc1cccc(C(F)(F)F)c1)CS2 (centres undefined)	38.6%
Cc1ccc(-c2nn(-c3ccccc3)cc2CN(Cc2ccccc2)C(=O)CCC(=O)O)o1	65.1% (active)
O=C(Oc1ccc(-c2nc(-c3ccccn3)no2)cc1)c1ccccc1	87.2% (active)
CCOc1cccc(-c2nnc3sc(COc4ccc(OC)cc4)nn23)c1	20.9%
N=c1oc2ccccc2cc1C(=O)N/N=C/c1ccccc1	27.9%
O=C(C1=C(O)C(=O)N(Cc2ccccc2)C1c1ccco1)c1ccco1 (centres undefined)	24%
CC(C)C(c1nnnn1Cc1ccccc1)N1CCC(C(N)=O)CC1 (centres undefined)	10.7%
c1ccc(CCC2=NCCn3cccc32)cc1	4.5%
COc1ccc(OC)c(NC(=O)c2cnn(-c3ccccc3Cl)c2NC(=O)c2ccco2)c1	24.5%
O=C1COc2ccc(NC(=O)N3CCN(c4ccc(F)cc4)CC3)cc2N1	19.5%
O=C1CN(C(=O)COC(=O)C2CC(=O)N(Cc3ccco3)C2)c2ccccc2N1 (centres undefined)	-13.2%
CN(NC(=O)c1ccccc1)c1nc2ccccc2nc1C(F)(F)F	15.5%
CC(=O)Nc1ccc(NC(=O)CN2CCCC(C)C2)c(Cl)c1 (centres undefined)	18.3%
COc1ccc(C2=NOC(C(=O)NCc3ccco3)C2)cc1OC (centres undefined)	-31.2%
COc1ccc(NC(=O)c2ccc(OC)cc2)cc1	-13.7%
O=C(Nc1nnc(SCc2ccc(Cl)cc2Cl)s1)C1COc2ccccc2O1 (centres undefined)	67.2% (active)
CC(=O)Nc1ccccc1OC(=O)N1CCOCC1	-0.1%

Structure (SMILES)	inhibition
CSC1=N/C(=C\C=C\c2cccs2)C(=O)S1	-10.5%
COc1cc(-c2nnc(Cn3cc(C(F)(F)F)ccc3=O)o2)cc(OC)c1OC	12%
O=C(Oc1ccccc1)Oc1ccc2c(c1)oc(=O)c1ccccc12	-55.2%
Cc1ccn2cc(-c3nonc3C)cc2c1	15.3%
OCCCN1c2ccccc2Nc2nnc(-c3ccccc3)cc21	46.3%
C=C(Br)Cn1c(CCCC)nc2ccccc21	35%
O=C(COc1ncnc2c(Cl)cc(Cl)cc12)N1CCN(S(=O)(=O)c2ccccc2)CC1	-7.6%
N#Cc1ccc(OCCN2C(=O)NC3(CCSC3)C2=O)cc1 (centres undefined)	-24.2%
Cc1ccc(-c2csc3nnc(SCC(=O)NCc4ccco4)n23)cc1	40.9%
CCOc1c2ccc(C(=O)NCc3ccc(OC(F)(F)F)cc3)cc2nn1C	19%
NC(=NC(=O)c1ccccc1)C1=C(O)CCC1=O	0%
Cc1cccc(COc2ccccc2/C=N/Nc2ccc([N+](=O)[O-])cc2)c1	43.5%
CCCc1[nH]nc2c1C(c1ccc(OC(=O)c3ccco3)cc1)C(C#N)=C(N)O2 (centres undefined)	52% (active)
Cc1cccc(NC(=O)CN2C(=O)CNC2=O)c1	-16.3%
N#CC1=C(SCc2ccc(C#N)cc2)N=C(N)C(c2nc(-c3ccccc3)cs2)C12CCCCC2 (centres undefined)	98.6% (active)
NC(N)=N/N=C/c1ccc(OCc2ccc(Cl)cc2Cl)cc1	-11.8%
Cc1ccc(C)c(S(=O)(=O)n2cnc3ccccc32)c1	-14.6%
CCCS(=O)(=O)Nc1c(C(=O)O)[nH]c2ccccc12	33.7%
CCN(CC)S(=O)(=O)c1ccc2nc(CSc3nnnn3-c3ccc(O)cc3)[nH]c2c1	97.3% (active)
c1ccc(-c2cn3cccnc3n2)cc1	-1.3%
COc1ccc(CCNC(=O)CSc2nc(C)nc3c2oc2ccccc23)cc1OC	58% (active)
COCc1cc(=O)[nH]c2cc(NC(=O)C(F)(F)F)c(C)cc12	13.9%
COc1ccc(-c2oc3ncn(Cc4ccco4)c(=N)c3c2-c2ccc(OC)cc2)cc1	27.6%
COC(=O)c1[nH]c2ccccc2c1NS(=O)(=O)c1ccc(OC)cc1OC	74.8% (active)
CCOC(=O)C1=C(C)NC(C)=C(C(=O)OCC)C1c1ccccn1	94.2% (active)

Structure (SMILES)	inhibition
Cc1nc2cc(NC(=O)NCc3ccccc3)ccc2o1	-5.6%
CS(=O)(=O)NCc1ccc(C(=O)NCc2ccccc2)cc1	-6.7%
O=C(Nc1ncc2c(n1)CC(c1ccco1)CC2=O)c1ccc(Cl)cc1 (centres undefined)	31.2%
CCOC(=O)N1CCN(CC(=O)Nc2cc(C)nn2-c2nc3ccccc3s2)CC1	25.8%
O=C(NC1CCC(O)CC1)c1ccc(S(=O)(=O)NCc2ccco2)cc1 (centres undefined)	5%
CC(C)OC(=O)c1sc2nc3c(cc2c1N)C(=O)CCC3	19.5%
Cc1ccc(C(c2nnnn2CS(=O)(=O)c2ccc(C)cc2)N2CCC(C)CC2)cc1 (centres undefined)	-18.8%
O=C(CSc1nnc(-c2cccs2)n1-c1ccccc1)N1CCN(C(=O)c2ccco2)CC1	23.6%
CCOC(=O)c1cccc(NC(=O)C2CCCN(S(=O)(=O)c3cnc[nH]3)C2)c1 (centres undefined)	95.6% (active)
N#CC1=C(SCc2ccccc2)NC(=O)C(C#N)C12CCCC2 (centres undefined)	46.5%
CCOC(=O)C1CCCN(C(=O)CN(c2ccc(OC)cc2)S(=O)(=O)c2c(C)noc2C)C1 (centres undefined)	11%
COc1ccc(CCNC(=O)CN2CCC(n3nnc4cc(F)ccc43)CC2)cc1OC	28.1%
CCC(C)NC(=O)c1cc(Cl)ccc1OC (centres undefined)	-166%
Cc1cc(C)nc(NC(=O)Nc2ccccc2C(F)(F)F)n1	-193%
CCOc1ccc(C(C)C)cc1S(=O)(=O)n1nc(C)cc1C	91.3% (active)
Cc1ccc(C(=O)N(CN2CCCC2=O)c2ccc(F)cc2)cc1	-20%
O=C(NCc1ccccn1)c1c(O)c2c([nH]c1=O)CCCC2	15%
O=C(Nc1cccc(OCC(=O)N2CCOCC2)c1)C1CCCCC1	-6.8%
COc1ccc(CN(C(=O)c2cccs2)c2nccs2)cc1OC	99% (active)
COc1ccc(C2=NOC3(CC(=O)N(c4ccc(C)cc4)C3=O)C2)cc1 (centres undefined)	12%
N#Cc1c(/N=C/N2CCCC2)oc(-c2ccccc2)c1-c1ccccc1	79.9% (active)
CC1=C2C(=O)OC(c3ccoc3)C2(C)CCC1 (centres undefined)	57.9% (active)
Cc1c(CCO)c(=O)n(-c2ccccc2)n1S(=O)(=O)c1ccc(F)cc1	37.6%
CC(C)=CC(=O)Nc1nnc(-c2ccc(F)cc2)s1	9%
CN(C(=O)c1ccccn1)c1nnc(-c2ccccn2)s1	2.1%

Structure (SMILES)	inhibition
O=C(/C=C/c1ccccc1)c1ccoc1	15.1%
COc1cc(/C=C2\SC(=S)N(Nc3ncc(C(F)(F)F)cc3Cl)C2=O)cc(OC)c1OC	4.4%
O=c1[nH][nH]c(C(F)(F)F)c1C=NCc1ccccc1Cl	55.5% (active)
Cc1c(C(=O)N2CC(C)OC(C)C2)sc2nc(-c3ccccc3)cn12 (centres undefined)	1.3%
O=C(COC(=O)C12CC3CC(CC(C3)C1)C2)NCc1ccco1	35.4%
COc1ccccc1NC(=O)C1=C(C)Nc2nnnn2C1c1cccc(Br)c1 (centres undefined)	41%
O=C(CCCOc1ccccc1)NCc1ccco1	18.1%
COc1ccc(-c2nn(C)c(=O)c3ccccc23)cc1NC(=O)COc1ccccc1	27.9%
CC(C)NC(=O)c1ccccc1S(=O)c1ccccc1C#N (centres undefined)	-1.3%
CCN(CC)S(=O)(=O)c1ccc(NC(=O)CN(c2cccc(F)c2)S(C)(=O)=O)cc1	97.6% (active)
O=C(NCCCCc1ccccc1)C1CC(c2ccc([N+](=O)[O-])cc2)=NO1 (centres undefined)	14.2%
N#C/C(=C\c1ccccc1)c1n[nH]c(Cn2cncn2)n1	27%
O=P(O)(CN1CCCCC1)CN1CCCCC1	-9.6%
CCOc1c(Cl)cc(/C=N/O)cc1OC	-30%
CCCc1nnc(NC(=O)c2cc(OC)cc(OC)c2)s1	21.7%
O=C1Nc2ccccc2C12Nc1ccccc1S2 (centres undefined)	37.5%
COc1cccc(N2CCN(C(=O)Nc3ccc4c(c3)NC(=O)CO4)CC2)c1	13%
O=C(Cc1ccc(S(=O)(=O)N2CCOCC2)s1)NCCC(c1ccccc1)c1ccccc1	71.6% (active)
COc1cc(C(=O)OC(C)C(=O)NCC2CCCCC2)cc(NC(=O)c2ccco2)c1OC (centres undefined)	81.6% (active)
COc1cccc(C2/C(=C(/O)c3ccc(F)cc3)C(=O)C(=O)N2CCN(C)C)c1 (centres undefined)	-22.1%
CCOc1ccc(CNC(=O)C2CCC(=O)N2C2CCCC2)cc1OC (centres undefined)	4.4%
COCCCNC(=O)COc1cc(C)c(Cl)c(C)c1	-73.4%
Fc1ccccc1/C=C1\CCCC2=C1Nc1ncnn1C2c1ccccc1F (centres undefined)	43.9%
O=S1(=O)CC(NCc2ccccc2)C(Nc2ccc(Cl)cc2)C1 (centres undefined)	27.4%
